Assay results reported in PubChem BioAssay AID2517 (National Center for Advancing Translational Sciences (NCATS), 2010).
Values joined by “and” are separate entries in the source; they are usually repeats but may differ in a detail not shown here. Identical values can stand only once. Screen size: about 350,000 compounds; about 1,200 (0.34%) were called active. Roughly 3% stayed inconclusive and do not appear here. Calls come from the whole dose curve; as a rule, active = well fitted inhibition curve with a large enough effect; inconclusive = small, poorly fitted or top-dose-only effect; inactive = no such curve, though single readings can be large or run the other way. Only a selection was taken, and actives are over-represented in it overall. Some compounds were tested as several samples or in several runs, with calls that do not always agree.

These compounds were tested against DNA repair nuclease/redox regulator APEX1 (Homo sapiens) (UniProt P27695) (assay: qHTS Assay for Inhibitors of the Human Apurinic/apyrimidinic Endonuclease 1 (APE1)). Conditions: recombinant APE1, TAMRA/BHQ-2 abasic DNA cleavage fluorescence; activity change, negative = inhibition: at 65.8 µM (top of the series).
Source text: The apurinic/apyrimidinic endonuclease APE1 is the primary mammalian enzyme responsible for the removal of abasic (or AP) sites in DNA and functions centrally in the base excision DNA repair (BER) pathway. […] Thus, targeting APE1 could improve the efficacy of current treatment paradigms by promoting selective sensitization or protection of diseased and normal cells, respectively.
Inhibition of APE1 activity was screened by utilizing double-stranded short substrate containing tetrahydrofuran (THF) abasic site labeled with rhodamine-type fluorophore (TAMRA) at the 5'-end and with non-fluorescent Black Hole Quencher-2 (BHQ-2) at the opposing 3'-end. An increase in the fluorescence intensity due to incision of the abasic site by APE1 was used to measure the enzyme activity.
NIH Chemical Genomics Center [NCGC]
NIH Molecular Libraries Probe Centers Network [MLPCN]
Assay Provider: David M. Wilson, III, National Institute on Aging, NIH
Three uL of enzyme solution (0.75 nM APE1 final concentration) was dispensed to 1536-well Greiner black solid bottom plates. […] The plates were incubated for 15 min at room temperature, and then 1 uL of substrate solution (50 nM final concentration of TAMRA/BHQ-2) was added to start the reaction. The plates were immediately transferred into ViewLux High-throughput CCD imager (Perkin-Elmer) in order to measure the reaction progress in kinetic mode (three reads every 60 seconds) using 525 nm excitation and 598 nm emission fluorescence protocol. The fluorescence intensity difference between the third and the first time points was used to compute reaction progress. Results were normalized to buffer only columns and NSC13755 positive controls and negative control DMSO treated wells.
Note: nearly all actives have a fitted effect of over 55% in size.
Potency is the fitted concentration of half-maximal effect.
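Throughout, for activity change, negative = inhibition: plate controls were vehicle for no effect and reference inhibitor for full effect.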

DNA repair nuclease/redox regulator APEX1 (Homo sapiens), sequence (P27695 whole entry, looked up): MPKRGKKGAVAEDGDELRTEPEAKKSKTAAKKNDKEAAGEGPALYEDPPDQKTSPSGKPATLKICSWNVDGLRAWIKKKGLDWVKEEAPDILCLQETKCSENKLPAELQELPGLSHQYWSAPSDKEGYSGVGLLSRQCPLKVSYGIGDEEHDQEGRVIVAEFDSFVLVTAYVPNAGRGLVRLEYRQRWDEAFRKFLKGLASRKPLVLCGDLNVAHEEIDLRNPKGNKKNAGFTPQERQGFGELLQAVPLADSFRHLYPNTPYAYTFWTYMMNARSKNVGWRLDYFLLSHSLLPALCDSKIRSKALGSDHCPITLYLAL

**Q.** With `C=CCCN(C(Cc1ccccc1)C(=O)OC)S(=O)(=O)c1cc(Br)ccc1Br` (stereo unspecified) as the compound, how does the “activity change, negative = inhibition” value read?
**A.** Its value is -1.9% (inactive).

**Q.** With `CC1=C2[C@@H](O)[C@H]([C@@H](C)C(=O)NCCC(C)C)CC[C@@]2(C)C=CC1=O` as the compound, how does the “activity change, negative = inhibition” value read?
**A.** The value was -2.86% (inactive).

**Q.** With `CCOc1cc(/C=N/NC(=O)CN2CCCCC2)ccc1O` as the compound, how does the “activity change, negative = inhibition” value read?
**A.** The value was 32% (inactive).

**Q.** With `Cc1ccc(CCC(=O)Nc2ncc(Cc3cc(Cl)ccc3Cl)s2)o1` as the compound, how does the “activity change, negative = inhibition” value read?
**A.** The value was -4.89% (inactive).

**Q.** Which activity change, negative = inhibition does the source give for `CC(=O)OCC1OC(C#CCCCc2ccccc2)C=CC1OC(C)=O` (stereo unspecified) here?
**A.** The activity change, negative = inhibition was 10.7% [at 12.4 µM] (inactive) and -3.91% [at 12.4 µM] (inactive).

**Q.** `CC1(C)C=CC(=O)[C@]2(C)C1CC(=O)[C@]1(C)C2CC[C@@]2(C)C(c3ccoc3)OC(=O)C3OC321` (stereo partly specified) was tested. Which “activity change, negative = inhibition” value did it give?
**A.** Its value is 0.648% (inactive).

**Q.** Which activity change, negative = inhibition does the source give for `COC(=O)C1=C(C(=O)OC)[C@@H]2N(C)c3ccccc3[C@@]23C[C@@H](C(=O)OC)N(S(=O)(=O)c2cccs2)C3=N1` here?
**A.** Its activity change, negative = inhibition is -14.4% [at 12.4 µM] (inactive).

**Q.** For `CCCN1[C@H](C(=O)OC)C[C@@]2(O)[C@@H](O)[C@@H](O)[C@@H](O)C[C@@H]12`, which “activity change, negative = inhibition” value is on record?
**A.** The value was 14.8% (inactive).

**Q.** Which activity change, negative = inhibition does the source give for `COC(=O)C1=C(C)N(Cc2ccccc2)C2=C3C(=O)N(c4ccccc4)C(=O)C3[C@@](O)(C(=O)OC)C(=O)N2C1c1ccccc1` (stereo partly specified) here?
**A.** The activity change, negative = inhibition was -8.1% [at 12.4 µM] (inactive) and -10.6% [at 12.4 µM] (inactive).

**Q.** With `C#CCOCCOCCOCCNc1nc(N2CCN(C(=O)C(Cc3ccc(O)cc3)n3cc(C(N)CC(C)C)nn3)CC2)nc(N2CCN(C(=O)C(Cc3ccc(O)cc3)n3cc(C(N)C(C)CC)nn3)CC2)n1` (stereo unspecified) as the compound, how does the Potency read?
**A.** Its Potency is 31.6 µM (active).

**Q.** How did the “activity change, negative = inhibition” value turn out when `CN1[C@H]2CC(OC(=O)[C@@H](CO)c3ccccc3)C[C@H]1[C@H]1O[C@H]12` (stereo partly specified) was run?
**A.** The value was -4.8% [at 21 µM] (inactive).

**Q.** Which Potency does the source give for `Cc1ccc(Cc2cnc(N)s2)o1` here?
**A.** Its Potency is 28.2 µM (active).

**Q.** How did the “activity change, negative = inhibition” value turn out when `Cc1ccc(Br)cc1` was run?
**A.** The value was -0.853% (inactive).

**Q.** Which “activity change, negative = inhibition” value does the source give for `COc1c(O)c2c(=O)cc(OC)c3c4c(OC)cc(=O)c5c(O)c(OC)c6c(c(c1C[C@@](C)(O)[C@H]6C(C)=O)c23)c54` here?
**A.** The value was -10.2% (inactive).

**Q.** How did the activity change, negative = inhibition turn out when `CC(C)CN1CCc2nc(-c3ccccc3)c3c(c2C1)COC(C)C3` (stereo unspecified) was run?
**A.** Its activity change, negative = inhibition is 8.68% [at 12.4 µM] (inactive).

**Q.** `O=C1N/C(=C/c2cccn2-c2ccccc2)C(=O)N1c1cccc(Cl)c1` was tested. Which “activity change, negative = inhibition” value did it give?
**A.** Its value is 6.35% (inactive).

**Q.** For `O=c1ccc2c(-c3ccccc3S(=O)(=O)O)c3ccc(O)c(O)c3oc-2c1O`, which Potency is on record?
**A.** Its Potency is 0.0947 µM (active).

**Q.** With `C[C@@H]1O[C@@H](OC[C@H]2O[C@@H](Oc3cc(O)c4c(c3)O[C@H](c3ccc(O)c(O)c3)CC4=O)[C@H](O)[C@@H](O)[C@@H]2O)[C@H](O)[C@H](O)[C@H]1O` as the compound, how does the “activity change, negative = inhibition” value read?
**A.** The value was -10.7% (inactive).

**Q.** `COc1ccc(-c2oc3cc(OC)ccc3c2C(=O)c2ccc(C#N)cc2)cc1` was tested. Which “activity change, negative = inhibition” value did it give?
**A.** The value was -7.81% (inactive).

**Q.** With `C=CC(COCc1ccccc1)N(Cc1ccccc1)S(=O)(=O)c1ccccc1Br` (stereo unspecified) as the compound, how does the Potency read?
**A.** The Potency was “inactive”.

**Q.** How did the “activity change, negative = inhibition” value turn out when `Cn1c(SCC(=O)N/N=C/c2ccc(O)c(O)c2)nc2ccccc21` was run?
**A.** Its value is -9.26% (inactive).

**Q.** `Cc1cc(C)c2nc(-c3ccco3)cc(C(=O)O)c2c1` was tested. Which Potency did it give?
**A.** Its Potency is 7.08 µM (active).

**Q.** How did the “activity change, negative = inhibition” value turn out when `COC(=O)[C@@]1(Cc2ccccc2)[C@H]2c3cc(C(=O)N4CCCC4)n(Cc4ccc(C)o4)c3C[C@H]2CN1C(=O)c1ccccc1` was run?
**A.** Its value is -5.54% (inactive).

**Q.** `CC(C)C(N)C(=O)OCCOCn1cnc2c(=O)[nH]c(N)nc21` (stereo unspecified) was tested. Which “activity change, negative = inhibition” value did it give?
**A.** The value was 3.96% (inactive).

**Q.** For `CC(C)=CCC[C@]1(C)[C@@H](CC=C(C)C)C[C@@]2(CC=C(C)C)C(=O)[C@]1(C(=O)C(C)C)C(=O)C(CC=C(C)C)=C2O`, which “activity change, negative = inhibition” value is on record?
**A.** Its value is -2.28% (inactive).

**Q.** For `Cc1ccccc1NC(=O)CSC(=O)c1ccccc1`, which “activity change, negative = inhibition” value is on record?
**A.** Its value is 8.15% (inactive).

**Q.** With `C#CCC(C(=O)OC)(C(=O)OC)C(C[N+](=O)[O-])c1ccccc1` (stereo unspecified) as the compound, how does the activity change, negative = inhibition read?
**A.** The activity change, negative = inhibition was 1.76% [at 12.4 µM] (inactive).

**Q.** Which “activity change, negative = inhibition” value does the source give for `C#CCOCCOCCOCCNc1nc(N2CCN(C(=O)[C@H](Cc3ccc(O)cc3)n3cc(C(N)CC(C)C)nn3)CC2)nc(N2CCN(C(=O)[C@H](CCC(=O)O)n3cc(C(N)[C@H](C)CC)nn3)CC2)n1` (stereo partly specified) here?
**A.** The value was -11.9% (inactive).

**Q.** For `CC1CCCN(C(=O)c2cc(-c3ccco3)nc3ccccc23)C1` (stereo unspecified), which “activity change, negative = inhibition” value is on record?
**A.** The value was 17.7% (inactive).

**Q.** For `Nc1ccc2nc3c(=O)[nH]c(=S)[nH]c3nc2c1`, which Potency is on record?
**A.** The Potency was 0.501 µM (active).

**Q.** Which Potency does the source give for `Cc1nccn1CC(=O)N/N=C/c1ccc(O)c(O)c1` here?
**A.** Its Potency is 25.1 µM (active).

**Q.** Which “activity change, negative = inhibition” value does the source give for `O=C(c1cc(-c2ccco2)nc2ccccc12)N(Cc1nnc(-c2ccc(Cl)cc2)o1)C1CC1` here?
**A.** Its value is -25.3% (inactive).

**Q.** How did the Potency turn out when `C=CCCN(Cc1ccccc1)S(=O)(=O)c1ccccc1Br` was run?
**A.** The Potency was “inactive and 199 nM (active)”.

**Q.** With `O=C(c1cccc(F)c1)N1CCC2(CCCN(Cc3ccncc3)C2)CC1` as the compound, how does the “activity change, negative = inhibition” value read?
**A.** The value was -0.987% (inactive).

**Q.** Which Potency does the source give for `C=CCOC(=O)NC(c1ccc(F)c(F)c1)C(C(=O)COC)C(=O)OC` (stereo unspecified) here?
**A.** The Potency was “inactive”.

**Q.** How did the “activity change, negative = inhibition” value turn out when `COC(=O)[C@@]1(Cc2ccccc2)[C@H]2c3cc(C(=O)N(C)C)n(CCSCCO)c3C[C@H]2CN1C(=O)c1ccccc1` was run?
**A.** Its value is -0.311% (inactive).

**Q.** With `Nc1ncn(C2OC(CO)C(O)C2O)c(=O)n1` (stereo unspecified) as the compound, how does the “activity change, negative = inhibition” value read?
**A.** The value was -0.222% (inactive).

**Q.** `CC(N)(C(=O)O)c1ccc(-c2nn[nH]n2)cc1` (stereo unspecified) was tested. Which “activity change, negative = inhibition” value did it give?
**A.** The value was 7.06% (inactive).

**Q.** `O=C(c1ccncc1)N1CCC2(CCN(Cc3cc(C(F)(F)F)cc(C(F)(F)F)c3)CC2)CC1` was tested. Which “activity change, negative = inhibition” value did it give?
**A.** The value was 2.27% (inactive).

**Q.** Which “activity change, negative = inhibition” value does the source give for `CN1CCCC1CCO[C@@](C)(c1ccccc1)c1ccc(Cl)cc1` (stereo partly specified) here?
**A.** The value was 0.95% (inactive).

**Q.** `COC(=O)[C@@]1(Cc2ccc(F)cc2)[C@@H]2[C@@H](CC(=O)[C@H]2CC(=O)C(=O)N2CCCC2)CN1C(=O)c1ccccc1` was tested. Which “activity change, negative = inhibition” value did it give?
**A.** Its value is -5.41% (inactive).

**Q.** For `O=c1c(O)c(Br)ccc2c(Br)c(O)c(O)c(O)c12`, which Potency is on record?
**A.** The Potency was 1.12 µM (active).

**Q.** For `CCCCCCCC[C@@H](O)/C=C/C=C/C=C\[C@@H](O)CCCC(=O)O`, which “activity change, negative = inhibition” value is on record?
**A.** Its value is -7.47% (inactive).

**Q.** `COCCNc1ncnc2ccc(-c3cccnc3)cc12` was tested. Which “activity change, negative = inhibition” value did it give?
**A.** The value was -1.42% (inactive).

**Q.** With `CCC[C@@H]1C[C@@]1(CCC)C(NS(=O)(=O)c1cccc2cccnc12)c1ccc(Cl)cc1` (stereo partly specified) as the compound, how does the “activity change, negative = inhibition” value read?
**A.** Its value is 14.7% (inactive).

**Q.** Which “activity change, negative = inhibition” value does the source give for `CC(=O)OCC(=O)C1CCC2C3CCC4=CC(=O)CC[C@@]4(C)C3CC[C@]12C` (stereo partly specified) here?
**A.** The value was 1.89% (inactive).

**Q.** How did the Potency turn out when `Cc1ccccc1NC(=O)CN1C(=O)N/C(=C\c2cccn2-c2cccc(C(=O)O)c2)C1=O` was run?
**A.** The Potency was 3.16 µM (active).

**Q.** With `Cc1ccc(-c2nn(CC(C)(C)C)c3ncnc(N)c23)cc1` as the compound, how does the “activity change, negative = inhibition” value read?
**A.** The value was -2.29% (inactive).

**Q.** For `N#Cc1cccc(-c2ccc3ncnc(NCc4cccs4)c3c2)c1`, which “activity change, negative = inhibition” value is on record?
**A.** Its value is 0.81% (inactive).

**Q.** For `CC(=O)CC(C)C`, which “activity change, negative = inhibition” value is on record?
**A.** Its value is -0.561% (inactive).

**Q.** With `C#CCOCCOCCOCCNc1nc(N2CCN(C(=O)[C@H](CCCCN)n3cc([C@@H](N)C(C)CC)nn3)CC2)nc(N2CCN(C(=O)[C@H](Cc3ccc(O)cc3)n3cc([C@@H](N)C(C)CC)nn3)CC2)n1` (stereo partly specified) as the compound, how does the “activity change, negative = inhibition” value read?
**A.** Its value is 24.6% (inactive).
